From PubChem BioAssay AID1159580 (chemical genetic matrix, 2015)
In all, about 5,500 compounds went through this assay and about 2,000 (36%) were called active. Roughly 18% stayed inconclusive and do not appear here. Cut-off read from the data, not from the text of the source: active = normalized growth mostly below about 0.91 (no sharp cut-off); inconclusive = no clear call, values can overlap the other calls; inactive = mostly above about 0.92. The list shows a part of the results.

Experiment: chemical genetic growth profiling, strain panel (AID 1159580);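 note: tested at 20 µM; growth read once vehicle control cultures reached saturation at 30 °C; 1 = growth at the plate median or of vehicle wells; lower values mean less growth of the strain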
Settings: growth OD

Measured: normalized growth

CCCCCCCCCCC[C@@H](C[C@H]1OC(=O)[C@H]1CCCCCC)OC(=O)[C@@H](CC(C)C)NC=O
inactive: S. cerevisiae deletion strains, locus YJR043C, strain POL32, active compounds read low 1.03 | S. cerevisiae deletion strains, locus YJR075W, strain HOC1, active compounds read low 1.06 | S. cerevisiae deletion strains, locus YKL009W, strain mrt4, active compounds read low 0.996 | S. cerevisiae deletion strains, locus YKL068W, active compounds read low 1 | S. cerevisiae deletion strains, locus YKL085W, strain MDH1 (second series), active compounds read low 1.02 | S. cerevisiae deletion strains, locus YKL085W, strain MDH1, active compounds read low 1.02 | S. cerevisiae deletion strains, locus YKL160W, strain elf1, active compounds read low 0.988 | S. cerevisiae deletion strains, locus YKL190W, strain CNB1, active compounds read low 1.03 | S. cerevisiae deletion strains, locus YKR001C, strain vps1, active compounds read low 1.03 | S. cerevisiae deletion strains, locus YKR026C, strain gcn3, active compounds read low 1.03 | S. cerevisiae deletion strains, locus YKR091W, strain srl3, active compounds read low 1.05 | S. cerevisiae deletion strains, locus YLL001W, strain dnm1, active compounds read low 1.04 | S. cerevisiae deletion strains, locus YLL026W, active compounds read low 0.997 | S. cerevisiae deletion strains, locus YLL041C, strain sdh2, active compounds read low 1.03 | S. cerevisiae deletion strains, locus YLR027C, strain aat2, active compounds read low 1.03 | S. cerevisiae deletion strains, locus YLR039C, strain RIC1, active compounds read low 1.03 | S. cerevisiae deletion strains, locus YLR058C, strain SHM2, active compounds read low 1.04 | S. cerevisiae deletion strains, locus YLR102C, strain apc9, active compounds read low 1.01 | S. cerevisiae deletion strains, locus YLR221C, strain rsa3, active compounds read low 1.03 | S. cerevisiae deletion strains, locus YLR258W, strain gsy2, active compounds read low 1.03 | S. cerevisiae deletion strains, locus YLR262C, strain YPT6 (second series), active compounds read low 1.1 | S. cerevisiae deletion strains, locus YLR262C, strain YPT6, active compounds read low 1.07 | S. cerevisiae deletion strains, locus YLR268W, strain sec22, active compounds read low 1.02 | S. cerevisiae deletion strains, locus YLR320W, strain mms22, active compounds read low 1.05 | S. cerevisiae deletion strains, locus YLR330W, strain CHS5, active compounds read low 1.03 | S. cerevisiae deletion strains, locus YLR342W, strain FKS1 (second series), active compounds read low 1.02 | S. cerevisiae deletion strains, locus YLR342W, strain FKS1, active compounds read low 1.01 | S. cerevisiae deletion strains, locus YLR357W, strain rsc2, active compounds read low 1.09 | S. cerevisiae deletion strains, locus YLR370C, strain arc18, active compounds read low 1.03 | S. cerevisiae deletion strains, locus YLR371W, strain rom2, active compounds read low 1.01 | S. cerevisiae deletion strains, locus YLR384C, strain iki3, active compounds read low 1.03 | S. cerevisiae deletion strains, locus YLR418C, strain cdc73, active compounds read low 1.03 | S. cerevisiae deletion strains, locus YML016C, strain PPZ1, active compounds read low 1.04 | S. cerevisiae deletion strains, locus YML032C, strain rad52, active compounds read low 1.04 | S. cerevisiae deletion strains, locus YML120C, strain ndi1, active compounds read low 1.02 | S. cerevisiae deletion strains, locus YML124C, strain tub3, active compounds read low 1.01 | S. cerevisiae deletion strains, locus YMR058W, strain fet3, active compounds read low 1.06 | S. cerevisiae deletion strains, locus YMR078C, strain ctf18, active compounds read low 1.03 | S. cerevisiae deletion strains, locus YMR125W, strain sto1, active compounds read low 1.05 | S. cerevisiae deletion strains, locus YMR129W, active compounds read low 1.02 | S. cerevisiae deletion strains, locus YMR205C, strain PFK2, active compounds read low 1.02 | S. cerevisiae deletion strains, locus YMR223W, strain ubp8, active compounds read low 1.03 | S. cerevisiae deletion strains, locus YMR231W, strain pep5, active compounds read low 1.05 | S. cerevisiae deletion strains, locus YMR263W, strain SAP30, active compounds read low 1.04 | S. cerevisiae deletion strains, locus YMR307W, strain GAS1, active compounds read low 1.05 | S. cerevisiae deletion strains, locus YNL067W, strain RPL9B, active compounds read low 1.04 | S. cerevisiae deletion strains, locus YNL071W, strain lat1, active compounds read low 1.02 | S. cerevisiae deletion strains, locus YNL128W, strain TEP1, active compounds read low 1.02 | S. cerevisiae deletion strains, locus YNL153C, strain GIM3, active compounds read low 1.04 | S. cerevisiae deletion strains, locus YNL209W, strain ssb2, active compounds read low 1.06 | S. cerevisiae deletion strains, locus YNL233W, strain BNI4, active compounds read low 1.03 | S. cerevisiae deletion strains, locus YNL248C, strain rpa49, active compounds read low 1.06 | S. cerevisiae deletion strains, locus YNL250W, strain rad50, active compounds read low 1.03 | S. cerevisiae deletion strains, locus YNL271C, strain bni1, active compounds read low 1.02 | S. cerevisiae deletion strains, locus YNL298W, strain CLA4, active compounds read low 1.03 | S. cerevisiae deletion strains, locus YNL307C, strain MCK1, active compounds read low 1.03 | S. cerevisiae deletion strains, locus YNL322C, strain KRE1 (second series), active compounds read low 1.03 | S. cerevisiae deletion strains, locus YNL322C, strain KRE1, active compounds read low 1.04 | S. cerevisiae deletion strains, locus YNR049C, strain mso1, active compounds read low 1.04 | S. cerevisiae deletion strains, locus YNR052C, strain pop2, active compounds read low 1.03 | S. cerevisiae deletion strains, locus YOL006C, strain TOP1, active compounds read low 1.08 | S. cerevisiae deletion strains, locus YOL012C, strain htz1 1.37 | S. cerevisiae deletion strains, locus YOL147C, strain pex11, active compounds read low 1.02 | S. cerevisiae deletion strains, locus YOR001W, strain rrp6, active compounds read low 1.03 | S. cerevisiae deletion strains, locus YOR061W, strain CKA2, active compounds read low 1.03 | S. cerevisiae deletion strains, locus YOR069W, strain VPS5, active compounds read low 1.02 | S. cerevisiae deletion strains, locus YOR070C, strain gyp1, active compounds read low 1.04 | S. cerevisiae deletion strains, locus YOR080W, strain dia2, active compounds read low 0.999 | S. cerevisiae deletion strains, locus YOR083W, strain WHI5, active compounds read low 1.04 | S. cerevisiae deletion strains, locus YOR106W, strain vam3, active compounds read low 1.03 | S. cerevisiae deletion strains, locus YOR136W, strain idh2, active compounds read low 1.03 | S. cerevisiae deletion strains, locus YOR144C, strain elg1, active compounds read low 1.02 | S. cerevisiae deletion strains, locus YOR184W, strain ser1, active compounds read low 1 | S. cerevisiae deletion strains, locus YOR265W, strain rbl2, active compounds read low 1.05 | S. cerevisiae deletion strains, locus YOR270C, strain vph1, active compounds read low 1.11 | S. cerevisiae deletion strains, locus YOR290C, strain snf2, active compounds read low 1.05 | S. cerevisiae deletion strains, locus YOR316C, strain cot1, active compounds read low 1.01 | S. cerevisiae deletion strains, locus YPL051W, strain arl3, active compounds read low 1.06 | S. cerevisiae deletion strains, locus YPL055C, strain LGE1, active compounds read low 1.04 | S. cerevisiae deletion strains, locus YPL078C, strain atp4, active compounds read low 1.08 | S. cerevisiae deletion strains, locus YPL106C, strain sse1, active compounds read low 1.05 | S. cerevisiae deletion strains, locus YPL240C, strain hsp82, active compounds read low 1.02 | S. cerevisiae deletion strains, locus YPL241C, strain CIN2, active compounds read low 1.03 | S. cerevisiae deletion strains, locus YPR119W, strain clb2, active compounds read low 0.996 | S. cerevisiae deletion strains, locus YPR141C, strain kar3, active compounds read low 1.02 | S. cerevisiae deletion strains, locus YPR163C, strain tif3, active compounds read low 1.03 | S. cerevisiae deletion strains, locus YPR167C, strain met16, active compounds read low 1.01 | S. cerevisiae deletion strains, strain wtn01, active compounds read low 1.01 | S. cerevisiae strains, strain wild type, active compounds read low 1.04
